{
  "source": "PubChem BioAssay (NCATS)",
  "note": "Results filed as inconclusive are left out. Values without a mark were called inactive. Active and inactive are the calls of the source. Calls follow the shape of the dose curve; as a rule, active = well fitted cell-killing curve with a large enough effect; inconclusive = small, poorly fitted or top-dose-only effect; inactive = no such curve, though single readings can be large or run the other way. % is scaled to controls: 0 for no effect and ±100 for the full control effect; potency is read from the fitted curve at half-maximal effect.",
  "data": [
    {"assay": "qHTS of pediatric cancer cell lines to identify multiple opportunities for drug repurposing: Primary screen for Saos-2 cells (AID 1347097); also: nearly all actives have a fitted effect of over 40% in size", "conditions": "Saos-2 viability, CellTiter-Glo ATP luminescence, 48 h; series mostly up to 46 µM; activity change, negative = cytotoxic: at the top concentration", "text": "Drug repurposing or repositioning has been offered as a strategy for drug development in oncology programs. This approach has special potential for childhood cancers and other rare or orphan diseases, where the expected return on new drug development has been a disincentive to pharmaceuticals. […] In this project we exploit the poly-pharmacology of drugs to discover new indications via phenotypic screening of a panel of 19 well-characterized cell lines derived from solid tumors seen in children and adolescents. The goal is to identify approved drugs with previously unrecognized anticancer properties that has the potential to reveal new mechanisms and biological processes involved in carcinogenesis or drug resistance. We employed a titration-based paradigm (quantitative high-throughput screening or qHTS), where all compounds were tested at multiple concentrations for their effect on cell viability. Concentration-response curves (CRCs) were derived directly from the primary screen, and both potency and efficacy values were used to identify compounds with robust bioactivity profiles. We screened the NIH Chemical Genomics Center (NCGC) Pharmaceutical Collection (NPC) and Mechanism Interrogation Plate (MIPE) small molecule collections of approved and investigational compounds against these cell lines; and measured metabolically active cells after 48 hours of compound treatment as a proxy for cell viability. […] Assay Submitter: Nathalia J. Martinez, National Center for Advancing Translational Sciences, National Institutes of Health, Rockville, MD, USA; email: natalia.martinez@nih.gov Shen, M et al. Quantitative high-throughput phenotypic screening of pediatric cancer cell lines identifies multiple opportunities for drug repurposing. Oncotarget 2017 Dec 19;9(4):4758-4772. PMID 29435139.\nThe cells were obtained from University of North Carolina (UNC), Pediatric Preclinical Testing Program (PPT), and Coriell Institute (CI). qHTS cell viability assay: Cells were assayed in growth media at a density of 500-1,000 cells/well. Five microliters of cells were dispensed into 1,536-well, white, solid-bottom, TC-treated plates (Greiner Bio One) using a multidrop dispenser and incubated at 37 degrees C, 5% CO2, under a humidified atmosphere for 5 hours. Twenty-three nanoliters of compounds and controls (neutral control DMSO or positive control bortezomib at final concentration of 2.3 µM) were subsequently transferred by Kalypsys pintool. For primary screens, the MIPE collection was tested at 11-point dilutions (final concentrations range from 0.78 nM to 46 µM) and the NPC collection at 8-point dilutions (final concentrations range from 0.59 nM to 46 µM). Compounds tested in follow-up screens were assayed at 11-point dilutions. Cells were incubated for 48 hours, followed by addition of 3 µL of CellTiter-Glo (Promega). After a 15 min incubation at room temperature, samples were analyzed for luminescence intensity using a ViewLux High-throughput CCD imager equipped with clear filters.", "values": [
      {"smiles": "CN(C)CCc1c[nH]c2cccc(O)c12", "activity change, negative = cytotoxic": "-12% [at 92.7 µM]"},
      {"smiles": "CC(CC(C(N)=O)(c1ccccc1)c1ccccc1)N(C)C", "note": "(stereo not given)", "activity change, negative = cytotoxic": "-20.4%"},
      {"smiles": "CCC(=O)OC1(c2ccccc2)CCN(C)CC1", "activity change, negative = cytotoxic": "-18.2% [at 92.7 µM]"},
      {"smiles": "COc1ccc2c3c1O[C@H]1[C@@H](O)C=C[C@H]4[C@@H](C2)N(C)CC[C@@]341", "Potency": "37.8 µM (active)"},
      {"smiles": "O=C1CN2CCOC2(c2ccccc2Cl)c2cc(Cl)ccc2N1", "note": "(stereo not given)", "activity change, negative = cytotoxic": "-8.63%"},
      {"smiles": "C[C@@H]1CN(C2CCC(C#N)(c3ccc(F)cc3)CC2)CC[C@]1(C(=O)O)c1ccccc1", "note": "(stereo not given in full)", "activity change, negative = cytotoxic": "12.9%"},
      {"smiles": "CC[C@H](O)C(C[C@H](C)N(C)C)(c1ccccc1)c1ccccc1", "activity change, negative = cytotoxic": "-27.9% [at 92.7 µM]"},
      {"smiles": "Oc1ccc2[nH]cc(CCCCN3CC=C(c4ccccc4)CC3)c2c1", "activity change, negative = cytotoxic": "-25.4%"},
      {"smiles": "CCCOC(=O)Cc1ccc(OCC(=O)N(CC)CC)c(OC)c1", "activity change, negative = cytotoxic": "10.3%"},
      {"smiles": "COP(=O)(OC)C(O)C(Cl)(Cl)Cl", "note": "(stereo not given)", "activity change, negative = cytotoxic": "-15.2%"},
      {"smiles": "CN1CCC(N(Cc2ccccc2)c2ccccc2)CC1", "activity change, negative = cytotoxic": "-21.3%"},
      {"smiles": "COc1cc(CC(C)N)cc2c1OCO2", "note": "(stereo not given)", "activity change, negative = cytotoxic": "-28.6% [at 92.7 µM]"},
      {"smiles": "Sc1ccccc1Cl", "activity change, negative = cytotoxic": "-19.8%"},
      {"smiles": "CCOC(=O)c1ncn2c1CN(C)C(=O)c1c(I)cccc1-2", "activity change, negative = cytotoxic": "11.7%"},
      {"smiles": "CC[n+]1c(-c2ccccc2)c2cc(N)ccc2c2ccc(N)cc21", "Potency": "13.3 µM (active)"},
      {"smiles": "CCN(CC)C(C)C(=O)c1ccccc1", "note": "(stereo not given)", "activity change, negative = cytotoxic": "-4.88%"},
      {"smiles": "COc1cc(CC(C)N)c(OC)cc1Br", "note": "(stereo not given)", "Potency": "35.7 µM (active)"},
      {"smiles": "CCN(CC)CCOC(=O)C(C)(c1ccccc1)c1ccccc1", "activity change, negative = cytotoxic": "-11.6%"},
      {"smiles": "CCC(OC(C)=O)C(CC(C)NC)(c1ccccc1)c1ccccc1", "note": "(stereo not given)", "Potency": "43.7 µM (active)"},
      {"smiles": "C#C[C@]1(O)C=C[C@H]2[C@@H]3CCC4=CC(=O)CC[C@@H]4[C@H]3CC[C@@]21CC", "activity change, negative = cytotoxic": "-8.29%"},
      {"smiles": "COc1ccc2[nH]cc(CCN(C(C)C)C(C)C)c2c1", "activity change, negative = cytotoxic": "-4.75% [at 92.7 µM]"},
      {"smiles": "O=C(O)Cc1ccccc1", "activity change, negative = cytotoxic": "-16.9%"},
      {"smiles": "O=C(N[C@H]1N=C(c2ccccc2F)c2cccc3c2N(CC3)C1=O)c1cc2ccccc2[nH]1", "activity change, negative = cytotoxic": "-11%"},
      {"smiles": "O=C(CBr)Nc1ccc(Cl)cc1C(=O)c1ccccc1F", "activity change, negative = cytotoxic": "-18.3%"},
      {"smiles": "CC(C)=C[C@@H]1[C@@H](C(=O)OCc2coc(Cc3ccccc3)c2)C1(C)C", "activity change, negative = cytotoxic": "-21%"},
      {"smiles": "CC[C@H]1C[C@H]2[C@@H]3CCC4=CC(=O)CC[C@@H]4[C@H]3CC[C@]2(C)[C@H]1O", "activity change, negative = cytotoxic": "-21%"},
      {"smiles": "CC(C)C(Br)C(=O)NC(N)=O", "note": "(stereo not given)", "activity change, negative = cytotoxic": "-18.8%"},
      {"smiles": "COc1cc(CC#N)cc(OC)c1OC", "activity change, negative = cytotoxic": "14.8%"},
      {"smiles": "CN(C)CCc1c[nH]c2ccc(O)cc12", "activity change, negative = cytotoxic": "-22% [at 92.7 µM]"},
      {"smiles": "NC(=O)CN1CCCC1=O", "activity change, negative = cytotoxic": "17.1%"},
      {"smiles": "ClC1=C(Cl)C2(Cl)C(CBr)CC1(Cl)C2(Cl)Cl", "note": "(stereo not given)", "activity change, negative = cytotoxic": "-13.6%"},
      {"smiles": "NCc1cccnc1", "activity change, negative = cytotoxic": "3.09%"},
      {"smiles": "NC1(c2ccccc2)CCCCC1", "activity change, negative = cytotoxic": "-36% [at 92.7 µM]"},
      {"smiles": "CC#C[C@]1(O)CC[C@H]2[C@@H]3C[C@H](C)C4=CC(=O)CC[C@]4(C)[C@H]3CC[C@@]21C", "activity change, negative = cytotoxic": "-27.1%"},
      {"smiles": "ClCc1cccc(Cl)c1", "activity change, negative = cytotoxic": "-1.58%"},
      {"smiles": "CCN(Cc1ccc(Cl)nc1)/C(=C/[N+](=O)[O-])NC", "activity change, negative = cytotoxic": "18.7%"},
      {"smiles": "O=c1n(Cl)c(=O)n(Cl)c(=O)n1Cl", "activity change, negative = cytotoxic": "14.2%"},
      {"smiles": "CN(C)CCc1c[nH]c2ccccc12", "activity change, negative = cytotoxic": "-26.9% [at 155 µM]"},
      {"smiles": "COc1ccc2c(C(=O)c3ccc(Cl)cc3)c(C)n(CC(=O)O)c2c1", "activity change, negative = cytotoxic": "-8.93%"},
      {"smiles": "c1cc2c(c(N3CCNCC3)c1)OCCO2", "activity change, negative = cytotoxic": "0.473%"}
    ]}
  ]
}
